# Compound activity: PubChem, National Center for Advancing Translational Sciences (NCATS)
# LDHA block = blocks human lactate dehydrogenase A | activity change, % (values are at about 110 or 230 µM) | purified LDHA, NADH/diaphorase-resazurin fluorescence; hits give low values | AID 1347041 | P00338 | actives 0.15% (n = 480,000); in the data active = activity change below about -30%; inconclusive = mostly about -25% to -30%
#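 Enzyme activity of human lactate dehydrogenase 5 (2 nM; 0.06 mM NADH, 0.2 mM pyruvate, 5 min, RT) is measured via a resazurin/diaphorase fluorescence readout of residual NADH.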
# Nrf2 inh = Nrf2 pathway inhibition; Potency, µM (series often up to 46 µM), actives largely listed as inhibitors; actives 2.1% (n = 360,000); A549 ARE-Fluc reporter, luciferase luminescence, 18-24 h; also: nearly all actives have a fitted effect of over 60% in size
#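 A549 ARE_Fluc cells, 5000/well, 5% FBS OPTI-MEM; compounds in dose-response, 18-24 h at 37 °C/5% CO2; CellTiter-Fluor viability read (Ex 405/Em 525), then BugLite luciferase luminescence = Nrf2 activity.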
# mIDH1 inhibitor = blocks human mutant IDH1 R132H enzyme; Potency, µM (highest dose often 76.6 µM), actives largely listed as inhibitors; actives 0.093% (n = 390,000); IDH1-R132H enzyme, NADPH consumption, diaphorase/resazurin fluorescence; also: nearly all actives have a fitted effect of over 65% in size
# Target sequence (O75874 whole entry R132H, stated change not applied): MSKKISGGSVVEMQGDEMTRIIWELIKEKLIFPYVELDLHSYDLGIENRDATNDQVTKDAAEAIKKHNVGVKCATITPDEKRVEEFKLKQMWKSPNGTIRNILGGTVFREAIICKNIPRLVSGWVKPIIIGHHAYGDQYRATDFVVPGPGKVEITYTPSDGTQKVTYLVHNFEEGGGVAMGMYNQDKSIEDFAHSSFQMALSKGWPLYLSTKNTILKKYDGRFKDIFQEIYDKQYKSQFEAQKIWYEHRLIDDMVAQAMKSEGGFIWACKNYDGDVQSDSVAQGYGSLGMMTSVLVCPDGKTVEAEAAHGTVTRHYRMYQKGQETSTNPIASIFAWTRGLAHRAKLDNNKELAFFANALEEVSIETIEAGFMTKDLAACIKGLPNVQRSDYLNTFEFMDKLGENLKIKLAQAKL
#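 IDH1-R132H (0.5 ug/mL) preincubated 30 min with compound, then NADPH (0.016 mM) and alpha-KG (2 mM) added; 80 min at RT, pH 7.5. Remaining NADPH coupled via diaphorase/resazurin to fluorescence (540/590 nm); concentration-response curves normalized to no-enzyme control.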
# 12-LOX inh = ALOX12 (human) lipoxygenase inhibition | AID 1671190 | actives 1.1% (n = 580,000) | Potency, µM (doses to about 108 µM), most hits filed as inhibitors | P18054 | purified 12hLO, xylenol orange hydroperoxide absorbance
#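 Purified human 12hLO at 150 nM in 25 mM Hepes, 0.01% Triton X-100, pH 7.0, preincubated 15 min at room temperature with compound. Reaction started with 40 uM arachidonic acid, 30 min at room temperature. Hydroperoxide measured by Fe-xylenol orange, 573/405 nm absorbance ratio.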
# Nrf2 ARE act = Nrf2 pathway activation. AREc32 ARE-luciferase reporter (MCF7-derived line), luminescence, 24 h. Potency, µM (top dose mostly 46.1 µM), usual class: activators. actives 0.31% (n = 410,000). AID 624171; also: nearly all actives have a fitted effect of over 65% in size
#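 Cells of the AREc32 ARE-luciferase line are plated in OPTI-MEM containing 5% FBS and left overnight at 37 deg C. Compounds are pinned in, incubation continues 24 hr, and firefly luciferase signal is then measured.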
# A549 viability = A549 cytotoxicity, counter-screen for Nrf2 inhibitors; A549 ARE-Fluc cells, CellTiter-Fluor viability, 18-24 h; Potency, µM (top dose mostly 46 µM), usual class: inhibitors; actives 0.16% (n = 390,000)
#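 A549 ARE-Fluc cells in 5% FBS OPTI-MEM, 5000 cells/well, rested 2 h then exposed to compounds in concentration-response for 18-24 h at 37 °C. Viability by CellTiter-Fluor fluorescence (Ex 405/Em 525) after 30 min; luciferase luminescence (BugLite, 15 min, RT) read afterwards.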
# Hits are given with their value; n = inactive; u = inconclusive; x = no result shown; [ ] = remark or other dose. An excerpt weighted towards active compounds, which were near 2.7% of everything screened. Unless noted, calls follow the shape of the dose curve; as a rule, active = well fitted curve in the direction sought with a large enough effect; inconclusive = small, poorly fitted or top-dose-only effect, or another doubt; inactive = no such curve, though single readings can be large; an effect the other way counts as inactive or inconclusive.
SMILES,LDHA block,Nrf2 inh,mIDH1 inhibitor,12-LOX inh,Nrf2 ARE act,A549 viability
O=C(NCCSc1ccccc1)c1ccc(Br)cc1,n,u,n,n,n,u
Cc1nc(CSc2nccc(C(F)(F)F)n2)cs1,n,x,x,n,x,x
CCN(CC)S(=O)(=O)c1ccc(OC(C)C)c(NC(=O)c2ccc3c(c2)NC(=O)C(C)S3)c1 (stereo not drawn),n,x,x,n,x,x
O=C(O)c1cc2ccc(Br)cc2[nH]1,n,x,x,18µM,x,x
C=CCc1cccc(CNc2cnc3ccccc3c2)c1O,n,23µM,n,7.9µM,n,n
C=CC(=O)Nc1cccc(Nc2nc(N[C@H]3CC[C@H](N(C)C)CC3)nc3c2ncn3C(C)C)c1,n,0.58µM,n,x,n,2.6µM
CC12CCC(C/C1=N\N=C1\NC(=O)/C(=C\c3cccc(Br)c3)S1)C2(C)C (stereo not drawn),n,18.4µM,n,n,n,u
CSc1cccc(NC(=O)CN2C(=O)COc3ccc(Cl)cc32)c1,n,16.4µM,n,n,n,n
CCOC(=O)c1c(NC(=O)COc2ccc3c(c2)OCO3)sc(C)c1C,n,x,x,n,x,x
Cc1ccc(S(=O)(=O)N2CCCC(C(=O)Nc3ccnc4ccccc34)C2)cc1 (stereo not drawn),n,x,x,u,x,x
CCOc1c(OC)cccc1C1CC(=O)Nc2cc3c(cc21)OCCO3 (stereo not drawn),n,n,n,n,n,n
C=C(C)CN1CCN(c2nc3c(c(=O)[nH]c(=O)n3C)n2Cc2ccc(F)cc2)CC1,n,x,x,n,x,x
Cc1cccc(NC(=O)CSc2nc3ccccc3c3nc(CCc4c(C)n[nH]c4C)nn23)c1,n,10µM,n,n,n,u
CCCC(=O)Oc1c(Sc2ccc(Cl)cc2)c(C)nn1-c1ccccc1,n,n[9.27 µM],n,44.7µM,n,n
O=C1/C(=C/c2ccncc2)SC(=S)N1Cc1ccccc1,n,n,u,u,u,n
CC(=O)N1c2ccc(S(=O)(=O)NCC3CCC(C(=O)N4CC(C)CC(C)C4)CC3)cc2CC1C (stereo not drawn),n,16.4µM,n,n,n,n
C/C(CC(=O)Nc1ccc(Cl)c(Cl)c1)=N\NC(N)=S,n,n,n,1µM,n,n
COc1cccc(-c2ccc(C(=O)N3CCC4(CCCN(C)C4=O)C3)o2)c1 (stereo not drawn),x,x,x,n,x,x
CNC(=S)N/N=C/c1cccc(OCc2ccccc2F)c1,n,u,n,u,n,n
COc1cc(/C=C(\CC(=O)O)c2nc3ccccc3s2)cc(OC)c1O,n,n,n,35.5µM,n,n
Fc1cccc(F)c1/C=C/c1ccc2ccccc2n1,n,u,n,n,u,n
CC1CCN(S(=O)(=O)c2ccc(C(=O)Nc3nnc(C4CC4)o3)cc2)CC1,n,11.6µM,n,n,n,u
COc1ccc(NC(=O)C2CCN(c3nc4ccccc4nc3OC)CC2)c(OC)c1,n,x,x,n,x,x
COc1ccc(NS(=O)(=O)c2ccc(NC(=O)c3ccc(Br)cc3)cc2)nn1,n,21µM,n,n,n,n
COc1ccc(CNC(=O)c2cc(=O)c3ccccc3o2)cc1,n,13µM,n,n,n,n
SMILES,LDHA block,Nrf2 inh,mIDH1 inhibitor,12-LOX inh,Nrf2 ARE act,A549 viability
CCOC(=O)C1=C(CN2CCN(c3ccccc3F)CC2)NC(=O)NC1c1ccc(OC)cc1 (stereo not drawn),n,18µM,n,u,n,n
O=C(Cc1ccccc1)N/N=C/c1ccc([N+](=O)[O-])s1,n,21µM,n,n,n,u
COc1ccc(NC(=O)CSc2ncc(-c3ccc(F)cc3)n2Cc2ccco2)cc1,n,16µM,n,n,n,n
Cc1csc(NC(=O)c2ccc(Oc3ccc(F)cc3Br)nc2)n1,n,x,x,u,x,x
COc1cccc(-c2nn(-c3ccc(F)cc3)cc2C(=O)NCC(C(C)C)N2CCOCC2)c1 (stereo not drawn),n,x,x,u,x,x
Cc1ccc(S(=O)(=O)[C@H]2CS(=O)(=O)C[C@@H]2NCCc2ccc(Cl)cc2)cc1,n,x,x,n,x,x
Cc1cnc(C(=O)NCc2ccc(Cl)cc2Cl)cn1,n,n,n,n,n,n
O=C(N/N=C/C(Br)=C/c1ccccc1)c1ccccc1F,n,u,n,n,13µM,n
Cc1ccc2cc(CCC(=O)N3CCN(c4ccccn4)CC3)c(=O)[nH]c2c1,x,x,x,n,x,x
